# Screening data as filed in PubChem.
# Sampled rows, rich in hits. Any-hit rate of the full collection: about 3%.
# 5HT1E antag = antagonists of human 5-HT1E serotonin receptor | inhibition, % at 6 µM | 65,000 compounds, 0.99% hits | AID 571 | CHO 5-HT1E Ga15 NFAT-bla reporter, FRET, antagonist | P28566;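 active means inhibition above a set limit, the mean inhibition across every tested compound plus 3 SD, cut at about 29% in these data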;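 further: signal is the 460 over 535 nm emission ratio of beta-lactamase substrate; 0% = agonist plus DMSO wells and 100% = wells without agonist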
# Target sequence (P28566 whole entry, looked up): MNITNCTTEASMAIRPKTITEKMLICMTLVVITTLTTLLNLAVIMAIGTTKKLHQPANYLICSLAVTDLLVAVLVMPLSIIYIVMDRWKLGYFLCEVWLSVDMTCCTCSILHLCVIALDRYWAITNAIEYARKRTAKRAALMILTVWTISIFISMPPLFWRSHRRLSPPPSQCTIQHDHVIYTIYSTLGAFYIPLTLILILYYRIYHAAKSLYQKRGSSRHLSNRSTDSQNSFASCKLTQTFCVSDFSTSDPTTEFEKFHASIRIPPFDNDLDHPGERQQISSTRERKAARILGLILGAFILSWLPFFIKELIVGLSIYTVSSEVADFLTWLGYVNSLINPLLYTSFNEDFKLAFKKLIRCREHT
# HTR1E agonist = activates the human 5-HT1E serotonin receptor. P28566. 65,000 compounds, 0.69% hits. CHO 5-HT1E Ga15 NFAT-bla reporter, FRET; 0% DMSO wells, 100% control agonist wells. AID 574. activation, % at 6 µM;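 active means activation above a set limit, the screen-wide mean activation plus 3 SD, cut at about 8.5% in these data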;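 further: 100% = positive control agonist at 1 µM giving full maximal response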
# Her2 expr inh = inhibitors of human Her2 kinase expression; P04626; SKBR-3 HER2 protein level, AlphaScreen, 18-24 h; active compounds read low; HER2 level % of control, % at 10 µM; 65,000 compounds, 0.69% hits;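 active means HER2 level under 5% of the carrier-only control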;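 further: 100% = DMSO carrier and 0% = 500 nM PU-H71 HSP90 inhibitor; lower value means stronger loss of Her2 protein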
# 5-HT1A blocker = antagonists of human 5-HT1a serotonin receptor | 62,000 compounds, 0.68% hits | P08908 | CHO 5-HT1a Ga15 NFAT-bla reporter, antagonist mode | inhibition, % at 10 µM | AID 612;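 active means inhibition above the mean of all tested compounds plus 3 SD, cut at about 43% in these data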;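 further: receptor stimulated by 5-CT agonist at 100 nM near EC80; beta-lactamase reporter measured by ratiometric fluorescence of a cleavable substrate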
# HTR1A agonist = activates the human 5-HT1a serotonin receptor. P08908. activation, % at 10 µM. 65,000 compounds, 0.56% hits. CHO 5-HT1a Ga15 NFAT-bla reporter, FRET ratio; 0% basal, 100% maximal reference agonist;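 active means activation above the screen-wide mean activation plus 3 SD, cut at about 19% in these data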;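 further: 0% = DMSO wells and 100% = 5-CT at EC100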
# Numbers without * were called inactive; x = no result shown.
SMILES,5HT1E antag,HTR1E agonist,Her2 expr inh,5-HT1A blocker,HTR1A agonist
Cc1ccc(S(=O)(=O)c2nc(-c3ccccc3)oc2NCc2cccnc2)cc1,-1.9,47.8*,95.0,-1.4,-3.6
Cn1c2ccc(Cl)cc2c2nc3ccccc3nc21,37.1*,0.5,65.8,10.4,2.3
CCNc1oc(COc2cccc(C)c2)nc1C#N,-3.2,-0.5,67.1,15.7,-4.3
CCCOC(=O)c1ccc(Nc2cc(C)nc3ncnn23)cc1,-17.5,0.4,74.8,-22.1,105.1*
Cc1cc(C)c(NC(=O)C2CSCCS2)c(C)c1 (configuration not stated),-9.3,-0.6,91.4,-12.5,-1.5
COc1cc(C2=NOC(C(=O)NCc3ccc(F)cc3)C2)cc(OC)c1OC (configuration not stated),69.8*,0.1,110.8,55.6*,-1.6
CCn1c(=NC(=O)CN2C(=O)CCC2=O)sc2c(OC)ccc(OC)c21,23.6,0.6,116.8,8.9,-2.7
CCOC(=O)N1CCN(C(=O)CS(=O)(=O)c2cn(Cc3ccc(F)cc3)c3ccccc23)CC1,-0.3,0.0,88.1,-7.4,1.8
Cc1cc(NC(=O)C2CCCN(S(=O)(=O)c3cnc[nH]3)C2)ccc1Br (configuration not stated),-9.0,0.8,100.9,-9.3,-4.6
COCCNc1nc(C(C)(C)C)nc2c1nnn2Cc1ccccc1Cl,4.0,0.1,-24.6*,1.5,4.2
CSc1nc(C)cc(NC(N)=O)n1,-6.7,0.0,99.2,-6.2,-3.2
O=C(NCCCN1CCN(c2cccc(Cl)c2)CC1)C1CCC(=O)N1Cc1ccccc1Cl (configuration not stated),-5.3,13.7*,66.4,37.0,6.7
O=C1c2oc3ccc(F)cc3c(=O)c2C(c2cccc(O)c2)N1CCCN1CCOCC1 (configuration not stated),-0.6,30.1*,93.3,-14.2,0.5
CC(C)C[C@H](N)c1nnc(S(=O)(=O)Cc2cccc(F)c2)o1,19.9,-0.5,74.4,58.5*,-0.7
CCn1c(SCc2ccc(OC)cc2)nnc1-c1ccncc1,-0.7,0.2,105.8,-7.4,0.0
COC(=O)c1ccc(C(=O)OC)c(NC(=O)CSc2nc(-c3ccco3)cc(C(F)(F)F)n2)c1,0.4,-0.6,93.6,-5.5,-0.4
COc1ccc(C2(O)CCN(CCCCOc3ccccc3)CC2)cc1,4.1,0.1,112.5,66.6*,-1.1
CCN1C(=O)c2ccccc2S(=O)c2ccc(C(=O)NC3CC3)cc21 (configuration not stated),-1.9,0.8,101.5,-0.7,-1.4
c1ccc(C(c2nnnn2Cc2cccs2)N2CCN(C3CCCC3)CC2)cc1 (configuration not stated),1.4,-0.1,86.5,24.8,-0.9
CCOC(=O)C(C(=O)Nc1nccs1)C1CCCCC1 (configuration not stated),8.2,-1.0,82.3,32.2,-2.4
Cn1c(=O)cc(OCC(=O)NCCCN2CCN(c3ccccc3F)CC2)c2ccccc21,1.8,5.7,125.5,60.8*,4.8
COC(=O)c1ccc(OCC2c3cc(OC)c(OC)cc3CCN2C(=O)C2CC2)cc1 (configuration not stated),34.5*,-0.5,127.2,23.3,1.9
O=C(Nc1ccccc1NC(=O)NC1CCCCC1)NC1CCCCC1,56.1*,0.9,-15.3*,7.3,-4.7
CCOC(=O)CC1=C(C#N)C(c2cccnc2)C(C(=O)OCC)=C(N)O1 (configuration not stated),-2.1,-0.5,160.8,14.0,-1.3
CCCOc1ccc(C2C(C(=O)c3ccco3)=C(O)C(=O)N2CCCn2ccnc2)cc1 (configuration not stated),-5.8,0.8,110.2,-15.5,1.6
SMILES,5HT1E antag,HTR1E agonist,Her2 expr inh,5-HT1A blocker,HTR1A agonist
COc1ccc(O)c(-c2[nH]ncc2C(=O)c2ccccc2C)c1,-15.3,0.6,81.0,-9.4,3.5
CC(=O)c1ccc(N2CCN(C(=O)c3ccc(OCc4c(C)noc4C)cc3)CC2)cc1,5.3,0.1,103.7,-1.9,-1.6
CC1=C(C)CS(=O)N(S(=O)(=O)c2ccc(Cl)cc2)C1 (configuration not stated),-0.6,0.2,83.7,47.3*,-4.4
CN(C)c1ccc2c(c1)OC(N)=C(C#N)C2c1cccc(F)c1 (configuration not stated),75.4*,0.7,49.9,9.7,-3.0
Cc1sc2ncnc(SCC(=O)NC(=O)NCc3ccco3)c2c1C,27.8,-0.1,82.3,27.2,98.4*
C=CCn1c(COc2ccc(CC)cc2)nnc1SC/C(O)=C(\C#N)c1nc2ccccc2[nH]1,-5.1,-0.1,69.8,-0.5,-0.8
COc1cccc(C(=O)Nc2ccc3nc(N4CCN(c5ncccn5)CC4)cc(C)c3c2)c1OC,29.9*,1.1,45.5,24.2,4.4
c1ccc(-n2c(-c3ccncc3)nnc2N2CCOCC2)cc1,13.2,0.2,-3.3*,-11.9,-1.8
O=C(c1ccc(CS(=O)(=O)c2ccccc2)o1)N1CCN(c2ncccn2)CC1,0.6,1.0,95.8,-3.9,-5.2
Cc1ccc2c(CSc3nc4ccccc4c(=O)n3CCCO)cc(=O)oc2c1,32.5*,-0.4,89.2,15.6,-0.6
COc1ccc2[nH]c3nc(SCc4nnc(-c5ccc(C)cc5)o4)nnc3c2c1,5.4,0.5,78.0,0.2,-2.2
CN(C)c1ccc(/C=N/n2ncc3ccccc32)cc1,5.9,2.8,70.9,-18.5,24.5*
Cc1noc(C)c1COc1ccc(C(=O)OC(C)C(=O)Nc2ccc(N3CCOCC3)cc2)cc1 (configuration not stated),-5.8,120.3*,97.4,1.2,-1.6
CCC(c1nnnn1C1CCCCC1)N(Cc1ccco1)Cc1cc2ccc(OC)cc2[nH]c1=O (configuration not stated),3.1,0.3,23.9,15.9,1.1
COc1cc(CN2CCN(c3cccc(Cl)c3)CC2)cc(OC)c1OC,28.0,5.3,68.8,24.0,-5.0
Nc1nc2ccc(Oc3ccccc3)cc2s1,4.3,-0.8,130.9,15.8,-1.8
COc1cccc(CNC(=O)c2nnn(CC(=O)Nc3ccc(C)c(C)c3)c2N)c1,2.7,-0.6,107.2,3.6,1.1
COc1cc(-c2c(C#N)c(N)nc3c2c(C)nn3-c2ccc(C)c(C)c2)cc(OC)c1OC,5.5,0.8,50.7,19.4,-0.5
COc1cccc(OCC(O)CN2CCOCC2)c1 (configuration not stated),-12.3,0.6,183.6,-11.5,0.0
Cc1cc(NS(=O)(=O)c2cccs2)no1,-5.4,-0.6,-30.0*,-12.2,-0.5
CCOC(=O)c1c(CN2CCCCC2)oc2ccc(OC)cc12,0.7,0.2,132.4,x,21.1*
CCCNC(=O)Nc1cc(C)on1,5.0,0.6,80.8,-5.6,256.9*
